The values that follow come from ChEMBL document CHEMBL3433997, “St. Jude Leishmania screening dataset” (2016).

Each structure is given as a SMILES string.

The assay deals with Glucose transporter (Leishmania mexicana) (UniProt O61059). Nature of the assay: ST_JUDE_LEISH: Cytotoxicity at 2uM final concentration against transgenic Leishmania Mexicana promastigotes LmGT2 that are glucose transport deficient and complemented with the L. Mexicana glucose transporter 2. Activity is measured by DNA content using SYBR green in vitro. The class given is functional.
In the case of `Oc1ccc(CCNc2nc(NCCCOc3ccccc3-c3ccc(F)cc3)nc(N3CCNCC3)n2)cc1`, the inhibition – broadly, the drop in the measured response relative to a control, in per cent – came out at 9.28%. In the case of `CC(C)(C)C(=O)Oc1ccc(CC2NCCc3cc(OC(=O)C(C)(C)C)c(OC(=O)C(C)(C)C)cc32)cc1OC(=O)C(C)(C)C` (stereo not given), the inhibition is 7.65%. As for `NCC1CCCN1Cc1ccc(-c2cccc(-c3nc4cc(C(F)(F)F)ccc4[nH]3)c2)cc1` (stereo not given), the inhibition worked out at 3.17%. `CCn1c(-c2nonc2N)nc2c(-c3cccc(NC(=O)Nc4cccc(OC)c4)c3)ncc(OCCCN)c21`: the inhibition turned out to be 1.32%. `COc1ccc(CNCc2ccc(-c3ccc(-c4nc5cc(F)ccc5[nH]4)cc3)cc2)cc1`: the inhibition was determined as 1.74%. As for `O=C(Nc1ccccc1)c1ccc(N2CCC(COc3cccc(C(F)(F)F)c3)CC2)nc1`, the inhibition is 1.07%. For `O=C(CCc1cccnc1)Nc1ccc(-c2cccc(-c3nc4cc(F)ccc4[nH]3)c2)cc1`, the inhibition worked out at 8.65%. For `Cc1cccc2nc(-c3cccc(-c4ccc(NC(=O)C(C)C(=O)NC(C)C)cc4)c3)[nH]c12` (stereo not given), the inhibition was found to be 2.38%. The figure for `COc1ccccc1C1CCN(C2CCC(NC(=O)/C=C/c3cc(C(F)(F)F)ccc3F)CC2)CC1` (stereo not given) is 3.14%; for `CCOc1cccc(C(=O)Nc2cccc(CN3CCCN(Cc4cccc(O)c4)CC3)c2)c1` it is 3.26%; for `CC(=O)Nc1ccc(C(=O)Nc2cccc(-c3ccc(-c4nc5cc(F)ccc5[nH]4)s3)c2)cn1` it is 2.75%. On to `O=C(Nc1ccccc1)Nc1ccc(-c2cccc(-c3nc4cc(C(F)(F)F)ccc4[nH]3)c2)cc1`, for which the inhibition was found to be 2.05%.

Turning to `COc1ccc2nccc(N/N=C/c3cccc([N+](=O)[O-])c3)c2c1`, the inhibition turned out to be 4.33%. On to `O=C(Nc1cccc(CN2CCCN(Cc3ccc(O)cc3)CC2)c1)c1cc(F)cc(F)c1`, for which the inhibition is -5.2%.

Turning to `O=C(Nc1cccc(-c2ccc(CN3CCCC3)cc2)c1)c1cccc(Cl)c1`, the inhibition was found to be 0.25%.

Turning to `O=C1CC(C(=O)O)CC(=O)N1`, the inhibition is -0.61%. The figure for `Cc1ccc(C2CCN(CCCCNC(=O)c3ccc(NC(=O)c4ccc(Cl)cc4)cc3)CC2)c(C)c1` is -0.85%; for `C=CCOC(=O)O[C@@H]1[C@@H](OC(=O)OCC=C)[C@@H](OC)O[C@H](COC(c2ccccc2)(c2ccccc2)c2ccccc2)[C@H]1OC(=O)OCC=C` it is 4.42%; for `CC(CCc1ccccc1)NCC(O)c1cccc(C(F)(F)F)c1` (stereo not given) it is 3.76%. As to `CCOc1ccccc1C(=O)N1CCc2cc3nccc(N4CCN5CCC[C@H]5C4)c3cc21`, the inhibition is -0.44%. Turning to `Cc1ccccc1Nc1nc(Nc2ccccc2)c2ccccc2n1`, the inhibition was determined as 13%. As for `COc1cc(CNCCCNc2nc(=O)c3sccc3[nH]2)c2[nH]cc(Cl)c2c1`, the inhibition was found to be 87.6%. In the case of `CCc1cccc(C)c1-n1nc(-c2cc(C(C)(C)C)oc2C)cc1N`, the inhibition turned out to be 0.33%. Turning to `COc1ccc(Nc2ncc(Cl)c(Nc3cccnc3C(N)=O)n2)cc1N1CCN(C)CC1`, the inhibition stood at 85.9%. Take `CC(C)(C)c1ccc(NC(=O)c2cccc(CN3CCCN(Cc4ccsc4)CC3)c2)cc1`: the inhibition was 1.41%. `COc1ccc(CNCc2ccsc2)cc1-c1ccc(OC)c(S(=O)(=O)NCCN2CCCC2)c1`: the inhibition was -1.86%. As for `COc1ccc(-c2nc3c(N)nc(N)nc3nc2-c2ccccc2Cl)cc1.COc1ccc(-c2nc3nc(N)nc(N)c3nc2-c2ccccc2Cl)cc1`, the inhibition was 6.97%. As for `CC(C)(C)N1CCC(N(Cc2ccc(-c3ccc(C(F)(F)F)cc3)cc2)C(=O)Cn2c(CCc3cccc(F)c3F)cc(=O)c3cccnc32)CC1`, the inhibition was -1.6%. The figure for `O=C(Nc1cccc(-c2ccc(-c3nc4cc(F)ccc4[nH]3)cc2)c1)Nc1ccc(Cl)c(Cl)c1` is 5.84%; for `CCCNCc1c(O)ccc2c(CNCCC)c(O)ccc12` it is 0.49%; for `O=C(Nc1cccc(F)c1)N(Cc1ccc(-c2cccc(CN3CCNCC3)c2)cc1)C1CCN(Cc2ccccc2)CC1` it is 6.85%. Regarding `CCCNC(=O)Nc1ccc(N(C)c2ccnc(NC3CC3)n2)cc1`, the inhibition worked out at 5.87%. For `COc1ccc2nccc([C@@H](O)CN3CCC(NS(=O)(=O)c4cc(Br)c(Br)s4)CC3)c2c1`, the inhibition came to 1.8%. As to `CC1CCCCN1Cc1cccc(-c2c[nH]c3nc(NC4CCCC4)ncc23)c1` (stereo not given), the inhibition is 6.08%.

`Cc1cccc2nc(-c3ccc(-c4ccc(NC(=O)CN5CCN(C)CC5)cc4)cc3)[nH]c12`: the inhibition is 4.7%.

On to `CC(C)(C)CCN1CCC(CNC(=O)c2cc(-c3cccc(Cl)c3)cs2)C1` (stereo not given), for which the inhibition was -1.21%. In the case of `CC(C)(CNCCOc1ccc(Cl)cc1)c1nc(-c2ccnc(N)n2)c(-c2ccc(Cl)c(O)c2)[nH]1` it was 0.27%; in that of `Cc1cccc2nc(-c3ccc(-c4ccc(CN5CCC(C(N)=O)CC5)cc4)s3)[nH]c12`, 8.95%.

As to `COCCn1c(C)cc(C(=O)CN2C(=O)NC(C)(c3ccc(C(C)(C)C)cc3)C2=O)c1C` (stereo not given), the inhibition stood at 1.71%.

`CCN(CC)c1ccc(C(c2ccc(N(CC)CC)cc2)c2cccc([N+](=O)[O-])c2)cc1`: the inhibition was 11.1%.
